# Entries with a potency or affinity are not part of this list. Calls of active or inactive are those of the source.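 The calls were made as follows: active = fitted half-maximal dose no more than twice the top valid tested dose, for compounds that lower signal; inconclusive = fit invalid, or curve flat with activity between -70 and -30; inactive = potency past limit, curve flat within ±30, or signal increasing.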
# Target: NAD-dependent protein deacylase sirtuin-5, mitochondrial (Homo sapiens) (UniProt Q9NXA8)
# Test: SIRT5 deacylase inhibitors, dose response, biochemical, fluorescence imaging, cherry-pick, set 6 (AID 720597);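 also: lower AMC signal can also come from blocking the trypsin step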
# Conditions: Purified SirT5, succinyl-peptide-AMC/trypsin fluorescence; series mostly up to 15 µM
# NAD-dependent protein deacylase sirtuin-5, mitochondrial (Homo sapiens), sequence (Q9NXA8 whole entry, looked up): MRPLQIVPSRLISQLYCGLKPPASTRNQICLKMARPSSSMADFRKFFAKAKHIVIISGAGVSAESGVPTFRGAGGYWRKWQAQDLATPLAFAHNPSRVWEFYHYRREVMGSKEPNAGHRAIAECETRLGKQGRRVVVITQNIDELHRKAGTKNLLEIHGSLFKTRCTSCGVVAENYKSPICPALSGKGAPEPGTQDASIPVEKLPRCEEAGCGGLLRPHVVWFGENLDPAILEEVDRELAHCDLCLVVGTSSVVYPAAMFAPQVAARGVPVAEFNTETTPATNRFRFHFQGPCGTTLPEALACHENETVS
row,Compound,outcome
1,Cn1cnc(CCNC(=O)C[C@@H]2CC[C@@H]3[C@H](COC[C@@H](O)CN3C(=O)Nc3ccc(Cl)cc3)O2)c1,inactive
2,C[C@H]1CN([C@@H](C)CO)S(=O)(=O)c2ccc(C#CC(C)(C)O)cc2O[C@@H]1CN(C)Cc1ccc(-c2ccccc2)cc1,inactive
3,CO[C@H]1CN(C)C(=O)c2cc(NC(C)=O)ccc2OC[C@H](C)N(S(=O)(=O)c2cn(C)cn2)C[C@H]1C,inactive
4,CCCC#Cc1ccc2c(c1)O[C@H](CN(C)Cc1ccccc1)[C@@H](C)CN([C@H](C)CO)S2(=O)=O,inactive
5,Cc1ccc(S(=O)(=O)Nc2ccc3c(c2)C(=O)N([C@@H](C)CO)C[C@@H](C)[C@H](CN(C)Cc2ccc(C(F)(F)F)cc2)OCCCC[C@@H](C)O3)cc1,inactive
6,CO[C@H]1CC[C@@H]2CCOc3c(C#N)cccc3C(=O)N(C)C[C@H](C)C(=O)N(C)C[C@@H]1O2,inactive
7,COc1ccc(S(=O)(=O)Nc2ccc3c(c2)C(=O)N([C@@H](C)CO)C[C@H](C)[C@H](CN(C)Cc2ccc(Oc4ccccc4)cc2)O3)cc1,inactive
8,COc1ccc(S(=O)(=O)N(C)C[C@@H]2Oc3c(NS(C)(=O)=O)cccc3C(=O)N([C@@H](C)CO)C[C@H]2C)cc1,inactive
9,COc1cccc(S(=O)(=O)N(C)C[C@@H]2Oc3cc(C4=CCCCC4)ccc3S(=O)(=O)N([C@@H](C)CO)C[C@H]2C)c1,inactive
10,COc1ccc(NC(=O)N(C)C[C@H]2Oc3ccc(NS(=O)(=O)c4ccc(OC)cc4)cc3CC(=O)N([C@H](C)CO)C[C@H]2C)cc1,inactive
11,C[C@H](CO)N1C[C@H](C)[C@@H](CN(C)Cc2ccc(Cl)c(Cl)c2)Oc2c(NC(=O)c3ccc(-c4nccs4)cc3)cccc2C1=O,inactive
12,CN(C)C(=O)c1cccc(-c2ccc([C@@H]3[C@H](CO)N4CCCCN(S(C)(=O)=O)C[C@@H]34)cc2)c1,inactive

# — PubChem BioAssay AID720597 (Broad Institute, 2013)
